Reference: publication PMC7819943, “Rice protein-binding microarrays: a tool to detect cis-acting elements near promoter regions in rice”
The full ranking holds about 68,000 sequences; the median of “fluorescence intensity (a.u.)” is about 9,100, and the highest 2% start at about 16,000. Only a selection was taken, and the highest values are over-represented in it overall.

The sequences below were run against OsWRKY34 (Oryza sativa, UniProt Q0JBA9 1-250) (assay: protein-binding microarray (RPBM); PBS, 2% BSA, 51.3 ng/ul salmon testes DNA, 50 uM zinc acetate, 200 nM TF, 25 C, 1 h; high values mean tight binding). Conditions: protein: recombinant; tags: N-terminal polyhistidine and DsRed monomer fusion (pET32a); label: CyDye5-dUTP incorporated in the synthesized complementary strand; 3' TTTTT single-stranded linker to array surface; dsDNA, one strand shown.
OsWRKY34, sequence (Q0JBA9 entry or part of it): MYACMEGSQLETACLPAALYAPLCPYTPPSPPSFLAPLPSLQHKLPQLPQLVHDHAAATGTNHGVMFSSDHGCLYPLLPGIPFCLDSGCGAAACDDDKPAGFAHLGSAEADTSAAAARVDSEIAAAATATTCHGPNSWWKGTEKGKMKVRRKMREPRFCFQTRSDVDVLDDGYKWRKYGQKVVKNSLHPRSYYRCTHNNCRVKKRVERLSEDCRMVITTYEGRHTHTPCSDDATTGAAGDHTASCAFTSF
Method in brief: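 In PBS with 2% BSA, salmon testes DNA and 50 µM zinc acetate, 200 nM protein was incubated on a custom Agilent array at 25 °C for 1 h and then washed off. The array had been made double-stranded by primer extension with Cy5-dUTP and blocked with 2% BSA. The proteins were transcription factors fused N-terminally to polyhistidine and DsRed, expressed in E. coli BL21-CodonPlus and purified on Ni–NTA. The binding signal is per-feature fluorescence intensity (arbitrary units) from an Axon 4000B scanner.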

Sequence | binding signal
AAGGTTGTCTTGTTTGATTAGCTATTTTCTTTGCCTGGTTCGGAGTCACCTAGTGCAG | 11400 fluorescence intensity (a.u.)
GAGGGCGGAGGAGGTGGTGAGGGAGGAGGTGCGGAGGCTGCGGAGTCACCTAGTGCAG | 8320 fluorescence intensity (a.u.)
AGCCACCACAGCCATCGCCCGTTCTTCCCGCCGGCCTATCCGGAGTCACCTAGTGCAG | 9990 fluorescence intensity (a.u.)
ATTTATTTTGGGATGGGGAGGGAGACAACTACAGTGTTTCCGGAGTCACCTAGTGCAG | 18200 fluorescence intensity (a.u.)
GGCGGGAGGCGCGGGCGGCGAGGTGCTCCTCTTCTCTCTCCGGAGTCACCTAGTGCAG | 9060 fluorescence intensity (a.u.)
ATTTCTGCAGACCCATTTTGCTTTTGAAACACTGCTGATTCGGAGTCACCTAGTGCAG | 9790 fluorescence intensity (a.u.)
TCTCGGCTCGCAATGCTTTTTGGAGTTTTGTTTCTCTCCCCGGAGTCACCTAGTGCAG | 10200 fluorescence intensity (a.u.)
TTTTTTCTCACATGTTTGACCATTCGTCTTATTCAAAAAACGGAGTCACCTAGTGCAG | 8550 fluorescence intensity (a.u.)
ACCATCTTATTTAACGTAAAATATTTAATTTTCATTTTTACGGAGTCACCTAGTGCAG | 8480 fluorescence intensity (a.u.)
AACTTCTTGCATGTGCCTTTTTTATCATCTGCATATATTTCGGAGTCACCTAGTGCAG | 10300 fluorescence intensity (a.u.)
CCCTTTACTTGATTTTCTGCTGGTTGGTTTATCTTTTATTCGGAGTCACCTAGTGCAG | 19600 fluorescence intensity (a.u.)
GTTTGACACTTTTAGTACGTGTTTGACCATTTGTTTTATTCGGAGTCACCTAGTGCAG | 10200 fluorescence intensity (a.u.)
AATTCGTACTTTTTCCTTTGTGTTTTGTCTATCTTAAATTCGGAGTCACCTAGTGCAG | 14300 fluorescence intensity (a.u.)
AACCAAACAACCGTTGTCTTGGCACAGCTGTCGCAACCTGCGGAGTCACCTAGTGCAG | 8200 fluorescence intensity (a.u.)
GGAGGGAGTAGTATATTGGGGATTTTCAGTTGGGTCTGGGCGGAGTCACCTAGTGCAG | 14200 fluorescence intensity (a.u.)
CTTCTTCTTGTCCTGCGCAACCGATGGGCGGGTTCTTGATCGGAGTCACCTAGTGCAG | 18800 fluorescence intensity (a.u.)
GGGAGATTTGTTGCAACGGAGGGCATTGAGTGGTGGGGACCGGAGTCACCTAGTGCAG | 8570 fluorescence intensity (a.u.)
TGGTCAAGCCCTTTTTGATCTTTTTTTTTCTGTCTCATGCCGGAGTCACCTAGTGCAG | 9610 fluorescence intensity (a.u.)
GGTCCCGTTCCGATCCTCACTCGGTCACTCATCTTTCCTTCGGAGTCACCTAGTGCAG | 8730 fluorescence intensity (a.u.)
GTGTTTCCCATGGTTTGCACCAGTCTCCTCTGATGCAGTCCGGAGTCACCTAGTGCAG | 26400 fluorescence intensity (a.u.)
TACTGCCGTCGCCGTCGCCCCACGTTTCCTTCTCCAGTTTCGGAGTCACCTAGTGCAG | 8300 fluorescence intensity (a.u.)
GGGAGGGGCTGCTAATTCGGTGTGATTAGTACAGTAGTTTCGGAGTCACCTAGTGCAG | 10100 fluorescence intensity (a.u.)

Sequence | binding signal
GGTTCTCTTTTCTTTTCTTTTCTTTTCTCCTGGAGTTTTTCGGAGTCACCTAGTGCAG | 9120 fluorescence intensity (a.u.)
TTGCTCACCAGAGCTACTACTACCGGTCTGTCACGCTCACCGGAGTCACCTAGTGCAG | 9180 fluorescence intensity (a.u.)
ACATCAACACACCATCACTCGCACAAAACACACTAATAAACGGAGTCACCTAGTGCAG | 8440 fluorescence intensity (a.u.)
TCTCTCTCACTCTTCCGGTCTTCCCTGGGCAGGCTAGCCGCGGAGTCACCTAGTGCAG | 8840 fluorescence intensity (a.u.)
AGGGATAGATTGGCTTAGGGGCGGGTGGGTCTAGAGATTTCGGAGTCACCTAGTGCAG | 27000 fluorescence intensity (a.u.)
TTGTTGGCAAGTTTCTTCCCTTGTCTCTCTCTTGTGAGACCGGAGTCACCTAGTGCAG | 8700 fluorescence intensity (a.u.)
GGGTTGGTGGGCCTGATGGGCTTGGTTTTAGGGTTTCGTGCGGAGTCACCTAGTGCAG | 9510 fluorescence intensity (a.u.)
CCTTGCCTAGTCGCTGCTGCTGTTTATAAATTTCAACTCCCGGAGTCACCTAGTGCAG | 8810 fluorescence intensity (a.u.)
TGCCGCTGCCGCCGTGTGCCCGAGCGAGCCCACGCCCACACGGAGTCACCTAGTGCAG | 8340 fluorescence intensity (a.u.)
CCTACTTGTTGGCTTCTATCTCCTGTTAATTAATTTCTCACGGAGTCACCTAGTGCAG | 8450 fluorescence intensity (a.u.)
ATCAATTTATCACCCGCTGACTCATCTTTATTGTATCTGCCGGAGTCACCTAGTGCAG | 8420 fluorescence intensity (a.u.)
AGTTTTTCTAGTCCTTCTTAATGCATGTGTCACCTTCTAACGGAGTCACCTAGTGCAG | 10300 fluorescence intensity (a.u.)
CTAATGGTTCTGATCGCCGTGCCTAACCCTAGCCCCATATCGGAGTCACCTAGTGCAG | 8400 fluorescence intensity (a.u.)
GAGAGAGGGGTTGGGTTTGGTTGGTGTTTGTGTGGAGATGCGGAGTCACCTAGTGCAG | 12800 fluorescence intensity (a.u.)
GAGGGGAGGGAGAGGTCGGAGATGGTTACCGGTGGGGAAGCGGAGTCACCTAGTGCAG | 12300 fluorescence intensity (a.u.)
GCCGCGCCCGCGTCACCACCGCTACCGCCCGCGCGTCCCTCGGAGTCACCTAGTGCAG | 8940 fluorescence intensity (a.u.)
CGCCTCGCGGCAGGCAGCCGAGCTGTCTCCAACCGTGCCGCGGAGTCACCTAGTGCAG | 37300 fluorescence intensity (a.u.)
ACTGTTGGAGTGGGAGTGGGGAATTCTAGGGTTTTGCAATCGGAGTCACCTAGTGCAG | 12300 fluorescence intensity (a.u.)
GATGTGAATCACCCTTTGCTTTGCTGAATCTACTCCTACACGGAGTCACCTAGTGCAG | 10600 fluorescence intensity (a.u.)
AGATGACGCCGTTGACTTTTTCTTACATATTTGACCATTCCGGAGTCACCTAGTGCAG | 25400 fluorescence intensity (a.u.)
GCTCTCATGGCCTCACACACCGCGCCATTGCCATCGTTTCCGGAGTCACCTAGTGCAG | 17000 fluorescence intensity (a.u.)
ACGCCGTTGATTTTTTTAAACATATTTGACCGTTCGTCTTCGGAGTCACCTAGTGCAG | 11400 fluorescence intensity (a.u.)
